Assay results: publication PMC7862700, “An all-to-all approach to the identification of sequence-specific readers for epigenetic DNA modifications on cytosine”

Tests used:
Test in all cases: DAPPL (digital affinity profiling via proximity ligation, sequencing); 10 mM Tris-HCl pH 7.5, 50 mM NaCl, 1 mM DTT, 4% glycerol, room temperature, 30 min; GST-TFs on glutathione beads, 16-mer random dsDNA library, 0.1% formaldehyde crosslink after washing; high values mean tight binding
Details in all cases: protein: recombinant; tags: N-terminal GST; dsDNA, one strand shown
ERF = molecular target: T1, ERF (Homo sapiens, UniProt P50548 1-548)
T1 sequence: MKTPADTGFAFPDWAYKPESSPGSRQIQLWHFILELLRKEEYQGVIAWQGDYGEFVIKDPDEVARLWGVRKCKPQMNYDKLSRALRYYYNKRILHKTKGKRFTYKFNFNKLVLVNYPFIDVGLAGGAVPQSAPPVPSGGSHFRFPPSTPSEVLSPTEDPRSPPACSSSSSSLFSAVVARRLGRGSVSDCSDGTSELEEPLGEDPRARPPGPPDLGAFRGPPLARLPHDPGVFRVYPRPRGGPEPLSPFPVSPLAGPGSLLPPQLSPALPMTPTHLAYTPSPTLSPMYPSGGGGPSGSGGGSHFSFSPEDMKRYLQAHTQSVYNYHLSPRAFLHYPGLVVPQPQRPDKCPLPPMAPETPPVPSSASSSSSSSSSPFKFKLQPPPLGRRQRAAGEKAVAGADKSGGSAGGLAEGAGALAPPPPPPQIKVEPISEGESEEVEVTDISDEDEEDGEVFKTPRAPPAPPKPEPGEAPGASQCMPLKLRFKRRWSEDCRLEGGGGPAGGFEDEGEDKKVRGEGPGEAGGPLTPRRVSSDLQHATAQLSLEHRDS
Procedure, shortened: (§1)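 Binding signal is given per hexamer as its read frequency for a factor divided by its frequency in the tag-only sample. GST-fused human transcription factors were expressed in yeast, captured on glutathione beads, barcoded with DNA and pooled with that sample, then incubated with 200 nmole of a 16-mer random double-stranded DNA library in Tris/NaCl/DTT/glycerol buffer for 30 min at room temperature. The pools were then washed, crosslinked, proximity-ligated, amplified by PCR and sequenced on an Illumina NextSeq500.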

ETS2 = molecular target: T2, ETS2 (Homo sapiens, UniProt P15036 1-469)
T2 sequence: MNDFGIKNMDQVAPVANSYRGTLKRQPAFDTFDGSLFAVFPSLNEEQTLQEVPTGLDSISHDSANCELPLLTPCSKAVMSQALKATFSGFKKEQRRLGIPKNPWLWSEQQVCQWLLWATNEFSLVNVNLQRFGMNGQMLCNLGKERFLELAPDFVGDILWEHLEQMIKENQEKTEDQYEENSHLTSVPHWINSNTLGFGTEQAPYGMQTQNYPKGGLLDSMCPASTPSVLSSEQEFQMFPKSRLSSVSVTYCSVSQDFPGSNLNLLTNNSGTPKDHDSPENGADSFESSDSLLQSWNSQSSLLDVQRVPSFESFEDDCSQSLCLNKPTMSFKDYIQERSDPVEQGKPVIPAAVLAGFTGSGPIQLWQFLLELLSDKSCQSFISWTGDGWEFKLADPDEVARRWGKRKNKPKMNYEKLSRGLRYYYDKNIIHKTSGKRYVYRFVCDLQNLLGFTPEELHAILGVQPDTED
Procedure, shortened: as §1

SPDEF = molecular target: T3, SPDEF (Homo sapiens, UniProt O95238 1-335)
T3 sequence: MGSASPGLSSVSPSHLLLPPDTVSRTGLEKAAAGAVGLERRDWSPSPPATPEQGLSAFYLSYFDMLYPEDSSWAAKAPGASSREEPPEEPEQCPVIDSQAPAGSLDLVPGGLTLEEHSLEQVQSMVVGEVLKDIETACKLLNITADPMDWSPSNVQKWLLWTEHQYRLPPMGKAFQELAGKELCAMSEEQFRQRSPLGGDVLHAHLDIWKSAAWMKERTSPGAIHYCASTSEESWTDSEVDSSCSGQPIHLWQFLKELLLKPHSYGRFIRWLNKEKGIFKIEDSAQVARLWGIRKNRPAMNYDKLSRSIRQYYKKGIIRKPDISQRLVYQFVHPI
Procedure, shortened: as §1

ETV7 = molecular target: T4, ETV7 (Homo sapiens, UniProt Q9Y603 1-341)
T4 sequence: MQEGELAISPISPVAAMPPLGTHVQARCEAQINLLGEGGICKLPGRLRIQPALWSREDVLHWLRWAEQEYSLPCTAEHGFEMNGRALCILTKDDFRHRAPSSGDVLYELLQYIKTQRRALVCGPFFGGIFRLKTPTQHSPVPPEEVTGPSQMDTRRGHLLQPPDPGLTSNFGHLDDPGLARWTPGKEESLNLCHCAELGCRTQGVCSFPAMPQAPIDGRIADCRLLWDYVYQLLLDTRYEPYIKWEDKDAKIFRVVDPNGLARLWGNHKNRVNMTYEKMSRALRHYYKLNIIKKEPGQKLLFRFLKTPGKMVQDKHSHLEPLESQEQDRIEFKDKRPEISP
Procedure, shortened: as §1

ELF5 = molecular target: T5, ELF5 (Homo sapiens, UniProt Q9UKW6-2 1-255)
T5 sequence: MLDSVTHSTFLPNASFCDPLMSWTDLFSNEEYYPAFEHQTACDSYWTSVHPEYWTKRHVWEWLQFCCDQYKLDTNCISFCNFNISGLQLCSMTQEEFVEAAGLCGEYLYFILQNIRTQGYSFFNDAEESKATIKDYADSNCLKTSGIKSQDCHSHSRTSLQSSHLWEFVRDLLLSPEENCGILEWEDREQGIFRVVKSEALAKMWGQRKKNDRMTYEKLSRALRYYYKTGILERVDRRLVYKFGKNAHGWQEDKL
Procedure, shortened: as §1

ETV3 = molecular target: T6, ETV3 (Homo sapiens, UniProt P41162-2 1-143)
T6 sequence: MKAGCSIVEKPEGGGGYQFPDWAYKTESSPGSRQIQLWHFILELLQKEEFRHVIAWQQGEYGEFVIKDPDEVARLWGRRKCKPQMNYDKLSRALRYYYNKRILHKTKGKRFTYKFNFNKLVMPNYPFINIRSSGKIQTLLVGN
Procedure, shortened: as §1

ETV6 = ETV6 (Homo sapiens, UniProt P41212 1-452)
Procedure, shortened: as §1

Chain of ETV6 (P41212 whole entry): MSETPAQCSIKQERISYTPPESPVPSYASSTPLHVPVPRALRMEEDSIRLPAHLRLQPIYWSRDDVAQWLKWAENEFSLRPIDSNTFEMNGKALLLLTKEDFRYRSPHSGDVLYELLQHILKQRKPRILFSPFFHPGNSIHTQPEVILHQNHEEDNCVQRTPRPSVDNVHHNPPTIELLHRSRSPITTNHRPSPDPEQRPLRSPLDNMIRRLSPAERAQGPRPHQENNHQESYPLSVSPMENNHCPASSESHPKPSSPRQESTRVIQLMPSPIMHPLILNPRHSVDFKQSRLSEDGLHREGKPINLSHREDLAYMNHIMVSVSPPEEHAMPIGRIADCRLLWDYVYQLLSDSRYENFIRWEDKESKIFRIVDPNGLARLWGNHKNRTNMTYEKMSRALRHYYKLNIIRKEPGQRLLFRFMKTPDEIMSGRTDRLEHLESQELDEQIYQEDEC

Sequence | binding signal (ERF) | binding signal (ETS2) | binding signal (SPDEF) | binding signal (ETV7) | binding signal (ELF5) | binding signal (ETV3) | binding signal (ETV6)
TTTGAG | 1.13 fold enrichment (6-mer frequency, TF over GST control) | 1.08 fold enrichment (6-mer frequency, TF over GST control) | 1.04 fold enrichment (6-mer frequency, TF over GST control) | 1.1 fold enrichment (6-mer frequency, TF over GST control) | 1.03 fold enrichment (6-mer frequency, TF over GST control) | 1.22 fold enrichment (6-mer frequency, TF over GST control) | 1.02 fold enrichment (6-mer frequency, TF over GST control)
CATGAA | 1.02 fold enrichment (6-mer frequency, TF over GST control) | 1.07 fold enrichment (6-mer frequency, TF over GST control) | 1.03 fold enrichment (6-mer frequency, TF over GST control) | – | 1.04 fold enrichment (6-mer frequency, TF over GST control) | 1.14 fold enrichment (6-mer frequency, TF over GST control) | –
CTCAGG | 1.02 fold enrichment (6-mer frequency, TF over GST control) | 1.12 fold enrichment (6-mer frequency, TF over GST control) | 1 fold enrichment (6-mer frequency, TF over GST control) | – | 1.04 fold enrichment (6-mer frequency, TF over GST control) | 1.01 fold enrichment (6-mer frequency, TF over GST control) | 1.08 fold enrichment (6-mer frequency, TF over GST control)
AGTTAA | 1.1 fold enrichment (6-mer frequency, TF over GST control) | 1.06 fold enrichment (6-mer frequency, TF over GST control) | 1.01 fold enrichment (6-mer frequency, TF over GST control) | 1.01 fold enrichment (6-mer frequency, TF over GST control) | 1.03 fold enrichment (6-mer frequency, TF over GST control) | 1.13 fold enrichment (6-mer frequency, TF over GST control) | 1.11 fold enrichment (6-mer frequency, TF over GST control)
ACTTAG | 1.17 fold enrichment (6-mer frequency, TF over GST control) | 1.14 fold enrichment (6-mer frequency, TF over GST control) | 1.01 fold enrichment (6-mer frequency, TF over GST control) | 1.03 fold enrichment (6-mer frequency, TF over GST control) | – | 1.09 fold enrichment (6-mer frequency, TF over GST control) | 1.14 fold enrichment (6-mer frequency, TF over GST control)
GCAATA | 1.03 fold enrichment (6-mer frequency, TF over GST control) | 1.04 fold enrichment (6-mer frequency, TF over GST control) | 1.04 fold enrichment (6-mer frequency, TF over GST control) | 1.08 fold enrichment (6-mer frequency, TF over GST control) | – | 1.04 fold enrichment (6-mer frequency, TF over GST control) | 1.03 fold enrichment (6-mer frequency, TF over GST control)
CCTAGA | 1.05 fold enrichment (6-mer frequency, TF over GST control) | 1.05 fold enrichment (6-mer frequency, TF over GST control) | 1.01 fold enrichment (6-mer frequency, TF over GST control) | – | – | – | –
TCGTAC | 1.01 fold enrichment (6-mer frequency, TF over GST control) | 1.07 fold enrichment (6-mer frequency, TF over GST control) | 1.06 fold enrichment (6-mer frequency, TF over GST control) | 1.15 fold enrichment (6-mer frequency, TF over GST control) | 1.02 fold enrichment (6-mer frequency, TF over GST control) | 1.02 fold enrichment (6-mer frequency, TF over GST control) | 1.08 fold enrichment (6-mer frequency, TF over GST control)
CGCTCG | 1.2 fold enrichment (6-mer frequency, TF over GST control) | 1.1 fold enrichment (6-mer frequency, TF over GST control) | 1.1 fold enrichment (6-mer frequency, TF over GST control) | – | 1.03 fold enrichment (6-mer frequency, TF over GST control) | 1.08 fold enrichment (6-mer frequency, TF over GST control) | 1.08 fold enrichment (6-mer frequency, TF over GST control)
AATCCA | 1.11 fold enrichment (6-mer frequency, TF over GST control) | 1.14 fold enrichment (6-mer frequency, TF over GST control) | 1.07 fold enrichment (6-mer frequency, TF over GST control) | 1.14 fold enrichment (6-mer frequency, TF over GST control) | 1.05 fold enrichment (6-mer frequency, TF over GST control) | 1.03 fold enrichment (6-mer frequency, TF over GST control) | 1.11 fold enrichment (6-mer frequency, TF over GST control)
CTATGA | 1.12 fold enrichment (6-mer frequency, TF over GST control) | 1.15 fold enrichment (6-mer frequency, TF over GST control) | 1.07 fold enrichment (6-mer frequency, TF over GST control) | 1.08 fold enrichment (6-mer frequency, TF over GST control) | 1 fold enrichment (6-mer frequency, TF over GST control) | – | –
GAATTA | 1.06 fold enrichment (6-mer frequency, TF over GST control) | 1.05 fold enrichment (6-mer frequency, TF over GST control) | 1.01 fold enrichment (6-mer frequency, TF over GST control) | 1.06 fold enrichment (6-mer frequency, TF over GST control) | 1.03 fold enrichment (6-mer frequency, TF over GST control) | 1.1 fold enrichment (6-mer frequency, TF over GST control) | 1.08 fold enrichment (6-mer frequency, TF over GST control)
TAAAGC | 1.13 fold enrichment (6-mer frequency, TF over GST control) | 1.05 fold enrichment (6-mer frequency, TF over GST control) | – | 1.04 fold enrichment (6-mer frequency, TF over GST control) | 1.01 fold enrichment (6-mer frequency, TF over GST control) | 1.1 fold enrichment (6-mer frequency, TF over GST control) | 1.02 fold enrichment (6-mer frequency, TF over GST control)
CGACGT | 1.17 fold enrichment (6-mer frequency, TF over GST control) | 1.05 fold enrichment (6-mer frequency, TF over GST control) | 1.02 fold enrichment (6-mer frequency, TF over GST control) | 1.2 fold enrichment (6-mer frequency, TF over GST control) | 1.11 fold enrichment (6-mer frequency, TF over GST control) | 1.09 fold enrichment (6-mer frequency, TF over GST control) | 1.08 fold enrichment (6-mer frequency, TF over GST control)
GGCCCT | 1.02 fold enrichment (6-mer frequency, TF over GST control) | – | – | 1.03 fold enrichment (6-mer frequency, TF over GST control) | – | 1.03 fold enrichment (6-mer frequency, TF over GST control) | –
TGCTGT | 1.08 fold enrichment (6-mer frequency, TF over GST control) | 1.15 fold enrichment (6-mer frequency, TF over GST control) | – | 1.13 fold enrichment (6-mer frequency, TF over GST control) | – | – | 1.03 fold enrichment (6-mer frequency, TF over GST control)
CAGAAT | 1 fold enrichment (6-mer frequency, TF over GST control) | – | 1.06 fold enrichment (6-mer frequency, TF over GST control) | – | 1.02 fold enrichment (6-mer frequency, TF over GST control) | – | 1.02 fold enrichment (6-mer frequency, TF over GST control)
